# Assay outcomes: PubChem, National Center for Advancing Translational Sciences (NCATS)
# FLuc inh = Photinus pyralis luciferase inhibition; purified P. pyralis luciferase, luminescence, biochemical; P08659; Potency, µM (doses to about 115 µM), usual class: inhibitors; AID 1347043; 2.5% of 76,000 active; also: nearly all actives have a fitted effect of over 65% in size
#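 Luminescence read by CCD imaging after purified firefly luciferase (10nM final) was added to substrate buffer holding 10uM D-luciferin and 10uM ATP, pH 7.5, pre-dosed with compound.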
# 3T3 cytotox = cytotoxic compounds in NIH 3T3 cells. Potency, µM (doses to about 96.7 µM), hits mostly inhibitors. NIH 3T3 viability, CellTiter-Glo ATP luminescence, 48-72 h. 4.3% of 94,000 active. AID 1345082; also: nearly all actives have a fitted effect of over 55% in size
#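 Cells were seeded at 400 per well, treated with pin-transferred compound, and kept 48 or 72 hr at 37 °C before CellTiter-Glo addition and luminescence imaging of cellular ATP.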
# NPR1 antag = antagonists of human natriuretic peptide receptor Npr1; HEK293 hNpr1 GloSensor cGMP, ANP-stimulated luminescence; Potency, µM (doses to about 46.3 µM), most hits filed as inhibitors; 1.6% of 76,000 active; AID 1347048; calls by dose curve; also: nearly all actives have a fitted effect of over 60% in size
#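 Compound pre-incubated 30 min at room temperature on GloSensor-loaded HEK293 cells stably carrying hNpr1 and the pGS-40F cGMP biosensor. Stimulation uses hNppA at 0.1 nM final; luminescence is taken at baseline and 20 min post-agonist.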
# HEK cytotox = kills HEK 293 cells; HEK 293 viability, ATP luminescence (CellTiter-Glo), 48-72 h; Potency, µM (highest dose often 115 µM), usual class: inhibitors; 6.6% of 94,000 active; AID 1345083; also: nearly all actives have a fitted effect of over 60% in size
#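 Cells seeded first (HEK 293, 250 cells/well), then compound added by pintool. Incubation ran 48 or 72 hr at 37 degree Celsius. CellTiter-Glo was added and luminescence imaged after 10 min at room temperature.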
# GPT2 inhibitor = blocks human glutamate pyruvate transaminase 2; Q8TD30; Recombinant GPT2, coupled pyruvate oxidase/HRP Amplex Red fluorescence; Potency, µM (doses to about 57.7 µM), hits mostly inhibitors; 0.25% of 100,000 active; also: nearly all actives have a fitted effect of over 60% in size
# Target sequence (Q8TD30 whole entry, looked up): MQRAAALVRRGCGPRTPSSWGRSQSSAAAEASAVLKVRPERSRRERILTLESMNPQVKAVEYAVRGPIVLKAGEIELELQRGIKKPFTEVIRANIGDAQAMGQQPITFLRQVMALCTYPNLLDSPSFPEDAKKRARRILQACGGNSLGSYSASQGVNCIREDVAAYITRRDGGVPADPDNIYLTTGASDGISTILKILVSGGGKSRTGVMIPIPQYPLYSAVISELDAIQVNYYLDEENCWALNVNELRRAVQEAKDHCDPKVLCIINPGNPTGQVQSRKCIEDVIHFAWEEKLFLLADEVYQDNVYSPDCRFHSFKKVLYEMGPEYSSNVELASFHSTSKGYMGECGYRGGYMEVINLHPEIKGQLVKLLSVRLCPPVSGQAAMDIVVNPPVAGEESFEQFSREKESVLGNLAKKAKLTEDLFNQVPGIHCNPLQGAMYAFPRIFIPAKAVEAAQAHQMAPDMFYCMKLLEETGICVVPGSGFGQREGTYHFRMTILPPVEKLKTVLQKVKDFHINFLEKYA
#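 Fluorescence read-out: pyruvate from GPT2 turnover coupled to pyruvate oxidase, HRP and Amplex Red (0.2mM ThPP, 0.2U/mL PO and HRP, 50uM Amplex final). Substrates 250uM a-KG, 2mM L-alanine; enzyme 10ng/uL; 30 min RT.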
# Hits are given with their value; . = inactive; ? = inconclusive; / = no result given. Hits are enriched below; roughly 10% of the tested compounds scored in any of these assays. Unless noted, calls follow the shape of the dose curve; as a rule, active = well fitted curve in the direction sought with a large enough effect; inconclusive = small, poorly fitted or top-dose-only effect, or another doubt; inactive = no such curve, though single readings can be large; an effect the other way counts as inactive or inconclusive.
SMILES,FLuc inh,3T3 cytotox,NPR1 antag,HEK cytotox,GPT2 inhibitor
O=C(NC1CCCC1)C1CCN(C(=O)c2ccc(-c3cncnc3)cc2)CC1,/,.,/,.,.
CC1=C[C@@H](CNC(=O)c2cnccn2)[C@H](C(C)C)C[C@H]1CC(=O)O,.,.,.,.,.
CC1(c2ccccc2)N(Cc2ccccc2)C(=O)OC12CCN(Cc1c[nH]c3ccccc13)CC2 (stereo not drawn),.,22.4µM,?,28.2µM,.
O=C(c1cccc(OC2CN(C3CCCCCC3)C2)c1)N1CCOCC1,.,.,.,.,.
CN(C)C(=O)c1cc2cnc(Nc3ccc(N4CCNCC4)cn3)nc2n1C1CCCC1,/,/,/,/,.
COc1cc(N2CCC(O)CC2)ccc1Nc1nc(Nc2ccccc2S(=O)(=O)C(C)C)c2[nH]cnc2n1,/,/,/,/,17.8µM
c1cnc(N2CCOCC2)c(CN(Cc2ccsc2)CC2CCCO2)c1 (stereo not drawn),.,.,.,.,.
COc1ccc(C(=O)N[C@@H]2CN(Cc3ccccc3)C[C@H]2CN(C)C)cc1F,/,20µM,/,6.31µM,.
CC(C)c1nnsc1Cn1ncc(N(C)CCc2ccccc2)cc1=O,.,?,.,89µM,.
NCc1ccccc1-c1cccs1,/,.,/,.,.
CC1=C[C@@H](CNC(=O)c2cnccn2)[C@H](C(C)C)C[C@H]1Cc1nc2ccc(F)cc2[nH]1,.,112µM,?,71µM,.
CN1[C@H](C(=O)O)C[C@H](C(=O)NCCCO)[C@@H]1c1ccccc1F,.,.,.,.,.
COc1ccc(N2CC3CCC(C2)N3Cc2ccc(NC(C)=O)cc2)cc1,/,.,/,.,?
Cc1ccccc1C(=O)NCCNC(=O)c1cccc(-c2ncccc2C#N)c1,/,.,/,.,.
COc1ccc(F)cc1-c1cccc(C(=O)NCC(=O)NCc2ccc(C(F)(F)F)cc2)c1,/,39.8µM,/,39.8µM,/
CN(C)c1ncnc2sc3c(c12)CCN(Cc1ccco1)C3,.,?,.,?,.
Cc1ccc(C2Cn3cnc(C(=O)N4CCC(C(=O)NCc5ccc(F)cc5F)CC4)c3CO2)cc1 (stereo not drawn),?,.,.,.,.
CC1(c2ccccc2)N(Cc2ccc(O)cc2)C(=O)OC12CCN(C(=O)c1cccnc1)CC2 (stereo not drawn),.,31.6µM,.,.,.
COCC1CN(Cc2ccc(C(C)C)cc2)CC12CCNCC2 (stereo not drawn),.,?,.,45µM,.
COc1ccc(OC)c(S(=O)(=O)N2CCC(C(=O)N3CCCCCCNC(=O)CC3)CC2)c1,.,.,.,.,.
Cc1ccccc1CN1CCC2(CC1)COCCN2C(=O)OCc1ccccc1,.,?,.,100µM,.
COc1cccc(NC(=O)[C@@H]2C[C@@H](c3ccc(F)cc3)N(CCOc3ccccc3)C2)c1,.,?,?,40µM,.
CCCCn1c(=O)c(C(=O)NCc2cccc(Cl)c2)nc2cccnc21,/,35µM,/,?,.
Cc1ccc(-c2noc([C@@H]3C[C@H](NS(=O)(=O)Cc4ccccc4)CN3C)n2)cc1,.,79µM,.,100µM,.
N#Cc1cccc(NC(=O)N2Cc3[nH]cnc3C[C@H]2c2nc(-c3ccc(Cl)cc3)no2)c1,.,79µM,.,?,.
SMILES,FLuc inh,3T3 cytotox,NPR1 antag,HEK cytotox,GPT2 inhibitor
CCn1cc(S(=O)(=O)N2CCC(c3noc(-c4ccccn4)n3)C2)cn1 (stereo not drawn),.,.,.,.,.
Cc1cccc(C(=O)Nc2cccc(-c3ccc(N4CCN(C)CC4)nn3)c2)c1,32µM,40µM,.,?,?
CCN1C(=O)C2CC3(CCN(C(=O)Nc4ccc5c(c4)OCCO5)CC3)CN2C1=O (stereo not drawn),35µM,.,.,.,.
O=C(NCc1ccccc1F)c1ccc2oc(-c3cccnc3Cl)nc2c1,/,?,/,?,.
COc1ccccc1CC(=O)N1CCN(c2cc(-c3ccccc3)[nH]n2)CC1,.,?,.,22.4µM,.
COc1ccccc1-c1cccc(C(=O)N2CCN([S+](=O)([O-])c3ccccc3)CC2)c1,/,?,/,31.6µM,.
